This passage reports Potency and activity (max response) results from PubChem BioAssay (NCATS).

“And” between values parts separate entries of the source, which are not always exact repeats. Identical values can stand only once. Records with an inconclusive call do not appear. A number with no mark means an inactive call. The source made the active and inactive calls. Calls follow the shape of the dose curve; as a rule, active = well fitted curve in the direction sought with a large enough effect; inconclusive = small, poorly fitted or top-dose-only effect, or another doubt; inactive = no such curve, though single readings can be large; an effect the other way counts as inactive or inconclusive.

Test [1] can be described thus: Viability qHTS for spleen associated tyrosine kinase inhibitor (SYKi) naive MV4-11 cells (AID 1963823). Also: nearly all actives have a fitted effect of over 40% in size. In outline:
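Cells: MV4-11, SYK inhibitor naive, 500 per well. Treatment: library compounds, 72 hr, 37 C, 5% CO2. Read-out: CellTiter-Glo luminescence after 10 min RT.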

The nature of test [2]: Quantitative highthroughput screen to assess conditional lethalithy of NOMO1 cells grown in RPMI1640 with untreated serum (RPMI+s) (AID 1963876). Also: nearly all actives have a fitted effect of over 35% in size.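 As to Viability: 100% = DMSO wells and 0% = empty wells without cells.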 The method in brief: (§1)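 Each medium arm—HPLM with 10% dialyzed FBS, or RPMI1640 with 5 mM glucose and 10% untreated or dialyzed FBS—was screened against an 11-point, 3-fold compound titration for 48 h at 37 °C, with CellTiter-Glo luminescence as endpoint.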

Test [3] in a line: Quantitative highthroughput screen to assess conditional lethalithy of NOMO1 cells grown in Human Plasma-Like Medium with dialyzed fetal bovine serum (HPLM+ds) (AID 1963878). Also: nearly all actives have a fitted effect of over 35% in size.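 As to Viability: 100% = DMSO wells and 0% = empty wells on each plate.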 In outline:
as §1

Test [4] in a line: Quantitative highthroughput screen to assess conditional lethalithy of P12 Ichikawa cells grown in Human Plasma-Like Medium with dialyzed fetal bovine serum (HPLM+ds) (AID 1963879). Also: nearly all actives have a fitted effect of over 35% in size. As to Viability: series mostly up to about 46 µM. The following applies: Potency: viability. In outline: as §1
Test [5] is described as follows: Quantitative highthroughput screen to assess conditional lethalithy of P12 Ichikawa cells grown in RPMI1640 with dialyzed fetal bovine serum (RPMI+ds) (AID 1963880). Also: nearly all actives have a fitted effect of over 35% in size.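 As to Viability: 100% = DMSO wells and 0% = empty wells on each plate.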 The note with it: Potency: P12-Ichikawa viability. The method in brief: as §1
The nature of test [6]: Quantitative highthroughput screen to assess conditional lethalithy of P12 Ichikawa cells grown in RPMI1640 with untreated serum (RPMI+s) (AID 1963881). Also: nearly all actives have a fitted effect of over 35% in size.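 As to Viability: series mostly up to about 46 µM; 100% = DMSO wells and 0% = empty wells without cells.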 The following applies: Potency: viability. In outline: as §1
A short description of test [7]: Quantitative highthroughput screen to assess conditional lethalithy of SEM cells grown in Human Plasma-Like Medium with dialyzed fetal bovine serum (HPLM+ds) (AID 1963882). Also: nearly all actives have a fitted effect of over 35% in size. As to Viability: series mostly up to about 46 µM. In outline: as §1
The nature of test [8]: Quantitative highthroughput screen to assess conditional lethalithy of SEM cells grown in RPMI1640 with unreated serum (RPMI+s) (AID 1963883). Also: nearly all actives have a fitted effect of over 35% in size.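 As to Viability: 100% = DMSO wells and 0% = empty wells without cells.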 In outline: as §1
The nature of test [9]: Cellular viability qHTS for adrenocortical cancer (ACC) cell line SW-13 (AID 1963989). Also: nearly all actives have a fitted effect of over 65% in size.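 As to activity (max response): cells grown in serum-free medium with ITS supplement; % is scaled to controls: 0 for no effect and ±100 for the full control effect.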 The note with it: SW-13 ACC cells viability, CellTiter-Glo, 48 h; activity (max response): stronger effect = lower value. In outline:
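IC50 and maximal-response values come from four-parameter logistic fits of titration data. SW-13 cells in serum-free medium received compounds (up to 46 uM final) for 48 h before CellTiter-Glo luminescence.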

Test [10] can be described thus: Cellular viability qHTS for adrenocortical cancer (ACC) cell line NCI-H295R (AID 1963990). Also: nearly all actives have a fitted effect of over 60% in size. In outline:
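Adrenocortical carcinoma cells, suspended at 300 000 cells/mL in serum-free DMEM plus ITS, rested overnight before pin transfer of compound. After two days' incubation, ATP-dependent luminescence was recorded and curve-fitted.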

The nature of test [11]: Quantitative highthroughput screen to assess conditional lethalithy of NOMO1 cells grown in RPMI1640 with dialyzed fetal bovine serum (RPMI+ds) (AID 1963877). Also: nearly all actives have a fitted effect of over 30% in size.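 As to Viability: series mostly up to about 46 µM; 100% = DMSO control wells and 0% = empty wells.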 The method in brief: as §1
Test [12] is described as follows: Quantitative highthroughput screen to assess conditional lethalithy of SEM cells grown in RPMI1640 with dialyzed fetal bovine serum (RPMI+ds) (AID 1963884). Also: nearly all actives have a fitted effect of over 35% in size.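 As to Viability: series mostly up to about 46 µM; 100% = DMSO control wells and 0% = empty wells without cells.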 In outline:
as §1
Potency is read from the fitted curve at half-maximal effect.

With `CC(NCCc1ccc(O)cc1)C(O)c1ccc(O)cc1` (stereo unspecified), the Potency entry in test [1], in [2], in test [3], in test [4], in test [5] and in test [6] was “inactive” each time. Further, the Potency entry in test [7], in test [8] and in [10] was “inactive” in each case. Moreover, in test [9], the activity (max response) is -9.55%.
`CC(C)C[C@H](NC(=O)[C@@H](O)[C@H](N)Cc1ccccc1)C(=O)O`: the Potency result in [1] and in test [10] was “inactive” in each case. Besides, the Potency in test [11] was 20.9 µM (active). In addition, in test [9], the activity (max response) is 9.42%.
On to `O=C(O)c1cccnc1Nc1cccc(C(F)(F)F)c1`, for which the Potency entry in test [1], in test [11], in [4], in test [6] and in test [7] was “inactive” throughout.
Turning to `O=C(O)CCC=CCC[C@@H]1[C@H](N2CCCCC2)[C@@H](O)C[C@@H]1OCc1ccc(-c2ccccc2)cc1`, the Potency entry in test [1], in [11], in [4], in test [5], in [6] and in [7] was “inactive” in each case. The Potency result in [8], in test [12] and in test [10] was “inactive” throughout. Besides, in test [9], the activity (max response) was -17.1%.
Regarding `Cc1cc2nc3c(=O)[nH]c(=O)nc-3n(CC(O)C(O)C(O)CO)c2cc1C` (stereo unspecified), the Potency result in test [1], in test [2], in [11], in test [4], in [5] and in [6] was “inactive” each time. The Potency result in [7], in test [8] and in [12] was “inactive” each time. Also, the activity (max response) in [9] is 9.67%.
Regarding `Cc1ccc(S(=O)(=O)OCC(=O)Nc2ccc(C(=O)O)c(O)c2)cc1`, the Potency result in [1], in test [2] and in [10] was “inactive” each time. For the same compound, the Potency in [8] was 16.6 µM (active). Besides, the activity (max response) in [9] was 6.62%.
As to `C=C(c1ccc(C(=O)O)cc1)c1cc2c(cc1C)C(C)(C)CCC2(C)C`, the Potency in test [1] is 0.468 µM (active); in test [11], 1.05 µM (active); in [3], 0.469 µM (active). The Potency entry in [4], in test [5], in test [6], in [7], in test [8] and in test [12] was “inactive” throughout. Further, the Potency entry in test [10] was “inactive”. Further, the activity (max response) in test [9] is -0.298% and -6.68%.
Regarding `N#Cc1ccnc(Nc2cc(C3CCN(C4COC4)CC3)cc(N3CCC(F)(F)C3)n2)c1`, the Potency is 1.16 µM (active) and 118 nM (active) in test [1]; 13.2 µM (active) in test [2]; 13.2 µM (active) in test [11]; 14.8 µM (active) in test [3]; 13.2 µM (active) in test [7]; 13.2 µM (active) in [8]. The Potency was 9.33 µM (active) in [12], 15.8 µM (active) in test [9] and 10 µM (active) in [10].
In the case of `C[C@H]1COc2c(N3CCN(C)CC3)c(F)cc3c(=O)c(C(=O)O)cn1c23`, the Potency entry in test [1] and in test [10] was “inactive” in each case. Moreover, the Potency is 23.5 µM (active) in [11]; 8.33 µM (active) in [4]; 4.18 µM (active) in test [6]; 13.2 µM (active) in test [8]; 1.32 µM (active) in test [12].
For `CCCCN(CCCC)C(=O)CN1C[C@H](c2ccc3c(c2)OCO3)[C@@H](C(=O)O)[C@@H]1c1ccc(OC)cc1`, the figures for the Potency in test [1] and in [7] were 16.6 µM (active) and 2.09 µM (active), respectively. The Potency entry in test [2], in [11], in test [4], in test [5] and in test [10] was “inactive” throughout. In addition, in [9], the activity (max response) is -6%.
Take `CN(C)CCCNC(=O)c1ccc(-c2cc(O)c3ncccc3c2)cc1`: the Potency in test [1] is 5.8 µM (active); in [10], 12.6 µM (active). In addition, the Potency result in test [2], in test [4] and in test [5] was “inactive” each time.
For `COc1cccc([C@@H](C)NCCCc2ccccc2Cl)c1`, in test [1], the Potency was 14.8 µM (active). Also, the Potency result in test [11], in test [3], in test [4], in [5], in [6] and in test [7] was “inactive” throughout. Besides, the Potency result in [8] and in [12] was “inactive” throughout.
Turning to `Cc1cnc(-c2cc(N3CCN(C(=O)CCS(C)(=O)=O)CC3)ncc2Cl)c(C)c1`, the Potency entry in test [1], in [2], in test [11], in test [4], in test [5] and in test [6] was “inactive” in each case. Also, the Potency entry in test [7], in test [8], in test [12] and in test [10] was “inactive” each time. In addition, in [9], the activity (max response) was -0.258%.
Consider `NS(=O)(=O)NCCNc1nonc1C(=Nc1ccc(F)c(Br)c1)NO`, for which the Potency result in test [1] and in [10] was “inactive” in each case. In addition, the Potency was 2.63 µM (active) in test [2]; 8.31 µM (active) in [11]; 2.34 µM (active) in test [4]; 8.31 µM (active) in test [5]; 5.24 µM (active) in [6]; 16.6 µM (active) in test [7]. Besides, the Potency in [8] was 3.31 µM (active); in test [12] it was 9.33 µM (active). Also, the activity (max response) in [9] is -16.2%.
With `Cc1cnc(-c2cnc(NCCNc3ccc(C#N)cn3)nc2-c2ccc(Cl)cc2Cl)[nH]1`, the Potency in test [1] is 14.6 µM (active). Moreover, the Potency entry in test [2], in test [11] and in test [10] was “inactive” each time. Moreover, in test [9], the activity (max response) is 4.03%.
Consider `CC(=O)N(C)C1(c2ccccc2)CCN(CCC[C@]2(c3ccc(Cl)c(Cl)c3)CCCN(C(=O)c3ccccc3)C2)CC1`, for which the Potency was 4.11 µM (active) in test [1]; 1.87 µM (active) in test [11]; 0.526 µM (active) in test [3]; 2.96 µM (active) in test [4]; 2.96 µM (active) in test [5]; 7.43 µM (active) in test [6]. Also, the values for the Potency in test [7], in test [8] and in test [12] were 0.662 µM (active), 0.743 µM (active) and 1.05 µM (active), respectively.
As to `N#Cc1ccnc(N2C(=O)CC[C@H]2C(=O)N(c2cncc(F)c2)[C@H](C(=O)NC2CC(F)(F)C2)c2ccccc2Cl)c1`, the Potency entry in [1] and in [10] was “inactive” throughout. The Potency in [2] was 2.34 µM (active); in [4], 1.48 µM (active); in [6], 2.95 µM (active); in test [7], 3.31 µM (active); in [8] it was 1.32 µM (active); in test [12], 3.31 µM (active). The activity (max response) in [9] was 6.3%.
With `C=C(C)[C@@H]1CC[C@]2(C)CC[C@]3(C)[C@H](CC[C@@H]4[C@@]5(C)CC[C@H](O)C(C)(C)[C@H]5CC[C@]43C)[C@@H]12`, the Potency entry in test [1], in test [3], in test [4], in [5], in test [6] and in test [7] was “inactive” each time. Moreover, the Potency entry in test [8], in [12] and in [10] was “inactive” in each case. Further, in test [9], the activity (max response) was 4.74%.
On to `COc1cc2c(Nc3ccc(NC(=O)c4ccccc4)cc3)ncnc2cc1OCCCN1CCOCC1`, for which the Potency was 1.16 µM (active) and 1.86 µM (active) in test [1]; 3.72 µM (active) in [4]; 3.32 µM (active) in [5]; 4.69 µM (active) in [6]; 3.72 µM (active) in [8]; 15.8 µM (active) in [10]. Moreover, the Potency entry in test [3] was “inactive”. The activity (max response) in [9] is -24.4%.
